The full list was thinned out, with hits kept by preference.
IL-1B inflam inh: qHTS for Inhibitors of Inflammasome Signaling: IL-1-beta AlphaLISA Primary Screen | THP-1 LPS/ATP IL-1B secretion, AlphaLISA, 16 h; hits give low values | activity change, % at 57.5 µM | hit rate 4.7% among 360,000 | AID 743279, 2014; in the data active = activity change below about -50%; inconclusive = mostly about -30% to -49%
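THP-1 cells pretreated 1 hr with compounds (up to 57.5 uM final), then stimulated with LPS (250 ng/mL final) plus ATP (1.25 mM final); secreted IL-1B measured by AlphaLISA after 16 hr, decreased signal indicating inhibition.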
ALOX12 inh: Primary qHTS assay for inhibitors of human arachidonate 12S-lipoxygenase (ALOX12): Round 2 | hit rate 1.1% among 580,000 | AID 1671190, 2021 | Polyunsaturated fatty acid lipoxygenase ALOX12 (Homo sapiens), P18054 | purified 12hLO, xylenol orange hydroperoxide absorbance | Potency, µM (top dose mostly 108 µM), actives largely listed as inhibitors
Target sequence (P18054 whole entry, looked up): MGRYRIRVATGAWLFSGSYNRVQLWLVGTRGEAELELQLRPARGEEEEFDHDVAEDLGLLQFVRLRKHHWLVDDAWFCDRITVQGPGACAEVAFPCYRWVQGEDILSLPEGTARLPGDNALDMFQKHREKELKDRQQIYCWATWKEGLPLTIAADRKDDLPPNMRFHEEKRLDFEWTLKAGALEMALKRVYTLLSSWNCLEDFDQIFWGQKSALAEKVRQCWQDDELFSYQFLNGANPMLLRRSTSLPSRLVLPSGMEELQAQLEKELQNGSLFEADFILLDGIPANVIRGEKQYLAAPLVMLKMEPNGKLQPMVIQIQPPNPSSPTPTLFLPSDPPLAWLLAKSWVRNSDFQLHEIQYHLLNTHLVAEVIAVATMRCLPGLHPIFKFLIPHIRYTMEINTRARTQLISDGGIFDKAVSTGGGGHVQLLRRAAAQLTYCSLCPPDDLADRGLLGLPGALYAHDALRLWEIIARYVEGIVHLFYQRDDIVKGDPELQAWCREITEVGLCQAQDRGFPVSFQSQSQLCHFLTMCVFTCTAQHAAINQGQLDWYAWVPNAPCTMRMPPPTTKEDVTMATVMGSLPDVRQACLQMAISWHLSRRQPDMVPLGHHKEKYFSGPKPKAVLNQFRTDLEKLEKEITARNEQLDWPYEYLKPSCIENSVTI
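Purified human 12hLO (150 nM final) in 25 mM Hepes, 0.01% Triton X-100, pH 7.0 was preincubated 15 min at room temperature with compound. Then 40 uM arachidonic acid was added, 30 min. Hydroperoxide was read by Fe-XO absorbance ratio 573/405 nm.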
HT1080 IDH1KD tx: qHTS for induction of synthetic lethality in tumor cells producing 2HG: qHTS for the HT-1080-IDH1KD cell line. HT-1080 IDH1 knockdown viability, ATP luminescence, 48 h. Potency, µM (series often up to 46.1 µM), actives largely listed as cytotoxic. hit rate 2% among 360,000. AID 686971, 2013
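Using the IDH1-knockdown HT-1080 line run in the same batch and compound series as the NT line, viability after 48 h at 37 °C was determined by CellTiter-Glo luminescence and expressed as % activity.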
HT1080-NT tox: qHTS for induction of synthetic lethality in tumor cells producing 2HG: qHTS for the HT-1080-NT fibrosarcoma cell line | HT-1080-NT fibrosarcoma viability, CellTiter-Glo ATP luminescence, 48 h | Potency, µM (highest dose often 46.1 µM), usual class: cytotoxic | hit rate 1.6% among 360,000 | AID 686970, 2013;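 also: NT is the 2HG producing partner of a matched IDH1 knockdown line; nearly all actives have a fitted effect of over 55% in size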
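A 48-hour cytotoxicity screen used HT-1080-NT cells plated 2 hours before compound delivery. ATP-based CellTiter-Glo luminescence measured viability, normalized to DMSO and no-cell controls.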
DT40 TDP1 CPT: qHTS for Inhibitors of human tyrosyl-DNA phosphodiesterase 1 (TDP1): qHTS in cells in presence of CPT; hit rate 12% among 420,000; chicken DT40 Tdp1-/-;hTDP1 cells + 20 nM CPT, ATP luminescence, 48 h; Potency, µM (highest dose often 46.2 µM), actives largely listed as inhibitors; AID 686979, 2013; also: nearly all actives have a fitted effect of over 55% in size
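Chicken DT40 Tdp1-/- cells stably complemented with human TDP1 were seeded at 400 cells/well in medium containing 20 nM camptothecin, exposed to pin-transferred compounds, and grown at 37 °C for at least 48 hr. Viability was read as ATP luminescence.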
TDP1 cell noCPT: qHTS for Inhibitors of human tyrosyl-DNA phosphodiesterase 1 (TDP1): qHTS in cells in absence of CPT | Potency, µM (titrated, usually from 46.2 µM), actives largely listed as inhibitors | AID 686978, 2013 | hit rate 15% among 420,000 | DT40 Tdp1-/- hTDP1 cells, no CPT, ATP luminescence, 48 h; also: nearly all actives have a fitted effect of over 55% in size
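Stably hTDP1-transfected Tdp1-null chicken DT40 cells were treated with library compounds minus camptothecin and grown for at least 48 hr at 37 °C, after which cellular ATP was quantified by luminescence.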
Hits are given with their value; – = inactive; ? = inconclusive; · = no result given; [ ] = another dose, or the depositor's remark. Unless noted, calls follow the shape of the dose curve; as a rule, active = well fitted curve in the direction sought with a large enough effect; inconclusive = small, poorly fitted or top-dose-only effect, or another doubt; inactive = no such curve, though single readings can be large; an effect the other way counts as inactive or inconclusive.

SMILES | IL-1B inflam inh | ALOX12 inh | HT1080 IDH1KD tx | HT1080-NT tox | DT40 TDP1 CPT | TDP1 cell noCPT
COc1ccc(C(CNC(=O)COc2ccc(Cl)c(C)c2)N2CCOCC2)cc1 (stereo not drawn) | · | – | · | · | 20.6µM | ?
Cc1ccc(-c2sc(-c3ccccc3)nc2CC(=O)Nc2ccccc2F)cc1 | – | – | – | – | – | ?
Cn1cc(CCC(=O)NCc2cccc(Cl)c2)c2ccccc21 | – | – | – | – | – | –
COc1ccccc1CC(=O)NCc1nnc2cc(-c3nc(C)no3)ccn12 | · | – | · | · | · | ·
CC(=O)c1ccc(Nc2cc(C)nc3c(C)cc(C)cc23)cc1 | -95 | – | 8.2µM | 9.2µM | 4.6µM | 4.6µM
CN(C)CCCN(C(=O)c1ccc(S(=O)(=O)N2CCOCC2)cc1)c1nc2cc3c(cc2s1)OCO3 | – | – | – | – | – | –
COCCn1nnnc1C(c1cc2cc(C)ccc2[nH]c1=O)N1CCCCCC1 (stereo not drawn) | – | · | – | – | – | –
Cc1ccc(C2Cn3nnc(-c4noc(Cc5ccc(F)cc5)n4)c3CO2)cc1 (stereo not drawn) | · | – | · | · | · | ·
C=CCn1c(=NC(=O)c2cccc(N3C(=O)CCC3=O)c2)sc2cccc(OC)c21 | -98.6 | – | – | – | 23.1µM | 14.6µM
COc1ccc2[nH]c3c(c2c1)CCNC31CCN(C(=O)NC(C)(C)C)CC1 | · | – | · | · | · | ·
O=C(Nc1cccc(-c2cnc3ccccc3n2)c1)C1CC(=O)N(c2ccccc2)C1 (stereo not drawn) | – | – | – | – | 21µM | 23µM
CCn1c(=O)c(CCC(=O)NCC2CCCO2)c(C)c2c(C)nn(-c3ccccc3)c21 (stereo not drawn) | – | – | – | – | 16µM | ?
C[C@]12c3[nH]c4cc(-c5ccco5)ccc4c3CCN1C(=O)[C@@H](CC(=O)NCCCn1ccnc1)C[C@@H]2C(=O)N1CCOCC1 | – | · | – | – | – | –
COc1ccc2ccc(O)c(CN(C)CC(=O)Nc3ccccc3C(F)(F)F)c2c1 | – | 7.1µM | – | ? | 21µM | ?
COc1cc(/C=C/C(=O)N2CCCC2)cc(OC)c1OC | – | – | – | – | – | –
C=C(C)Cn1c(SCC(=O)c2ccc(OC)cc2)nc2sc3c(c2c1=O)CCCC3 | · | – | · | · | 10µM | 12µM
CC(NC(=O)c1cccc(S(=O)(=O)N2CCc3ccccc32)c1)c1ccco1 (stereo not drawn) | – | – | – | – | ? | 18µM
COc1ccc(-c2cc(N3CCC(NC(=O)c4ccc(Cl)cc4OC)CC3)n[nH]2)cc1 | · | – | · | · | · | ·
COc1ccc(/C=C/C(=O)/C=C/c2ccc(OC)cc2OC)c(OC)c1 | · | – | · | · | ? | ?
NC(=O)CSc1nc2ccccc2c(=O)n1CCc1ccccc1 | – | – | – | – | – | ?
COCCCNC(=O)C1CC(=O)N(c2n[nH]c3cc(Br)ccc23)C1 (stereo not drawn) | · | – | · | · | · | ·
CCOC(=O)NC(=O)CSc1nc(-c2ccc(C)c(C)c2)cn1-c1ccccc1 | -61 | – | – | – | ? | ?
CCOC(=O)N1CCN(c2ncnc3scc(-c4ccccc4)c23)CC1 | – | – | – | – | 14.6µM | 8.2µM
O=C(N/N=C1\CC(c2ccccc2)Oc2ccccc21)c1ccc(O)cc1 (stereo not drawn) | – | – | – | – | ? | ?
CCOC(=O)c1cc(NC(C)=O)cc(C(=O)OCC)c1 | · | – | · | · | · | ·
SMILES | IL-1B inflam inh | ALOX12 inh | HT1080 IDH1KD tx | HT1080-NT tox | DT40 TDP1 CPT | TDP1 cell noCPT
Cc1[nH]n(-c2ccccc2)c(=O)c1/C=N/N1C(=O)c2ccc3c4c(ccc(c24)C1=O)CC3 | -88 | – | ? | ? | ? | 18µM
C=CCNC(=O)CSc1nc2sc3c(c2c(=O)n1CCC)CCC3 | – | – | – | – | ? | 15µM
CN(Cc1c(F)cccc1Cl)C(=O)c1ccc(NC(=O)CC2SC(N3CCCC3)=NC2=O)cc1 (stereo not drawn) | – | – | – | – | ? | 18µM
COc1ccccc1/C=C/C=C1\Oc2c(ccc(O)c2CN(C)C)C1=O | – | ? | – | – | ? | ?
O=[N+]([O-])c1ccc(Br)c(CN2CCN(c3ncc(Cc4ccccc4)cn3)CC2)c1 | – | – | – | – | ? | 20.6µM
COc1cc(/C=N/NC(=O)CCN2CCN(C(c3ccccc3)c3ccccc3)CC2)ccc1O | – | ? | ? | – | 13µM | 11.6µM
CC(=O)Oc1ccc(N(C(C)=O)S(=O)(=O)c2ccc(C)cc2)c2ccccc12 | – | – | ? | ? | 5.17µM | 5.17µM
CN(C)S(=O)(=O)c1ccc(C(=O)Nc2ccc3c(c2)CCC3)cc1 | – | – | – | – | ? | ?
COc1ccc(C(CNC(=O)COc2ccccc2)N2CCOCC2)cc1 (stereo not drawn) | – | – | – | – | – | –
COc1ccccc1Cn1c(CNS(=O)(=O)c2ccc(C(C)C)cc2)nc2cccnc21 | · | – | · | · | ? | 23µM
Cc1sc2cc(C(=O)N3CCCCC3)[nH]c2c1CN1CCCCC1 | · | – | · | · | · | ·
CCNC(=O)NC(=O)COC(=O)c1cc(-c2ccc(C)o2)nc2ccccc12 | · | 3.2µM | · | · | · | ·
Cc1ccc(NC(=O)CC(=O)c2ccccc2)cc1C | – | – | – | – | ? | ?
O=c1oc2cc(O)ccc2cc1-c1nc(-c2ccc(Cl)cc2)cs1 | · | – | · | · | · | ·
CCOc1cccc2cc(-c3cc(=O)oc4cc(OCC(=O)OC(C)(C)C)ccc34)c(=O)oc12 | · | – | · | · | · | ·
O=c1[nH]c(CN2CCN(S(=O)(=O)/C=C/c3ccccc3)CC2)nc2cc(Cl)ccc12 | – | – | 21µM | 9.2µM | ? | ?
Cc1ccc2c(c1)N(CCCC(=O)NCc1ccc3c(c1)OCO3)C(=O)CO2 | – | ? | – | – | – | –
COC(=O)N1CCC2(CCN(Cc3cc(C(F)(F)F)cc(C(F)(F)F)c3)CC2)CC1 | · | – | · | · | ? | 14.6µM
Cc1ccc(OCC(=O)N2CCC3(CC2)CC(=O)c2ccccc2O3)cc1 | – | – | – | – | 21µM | 13µM
CCN(C(=O)Cc1nc(-c2cccs2)oc1C)c1ccc(F)cc1 | · | – | · | · | · | ·
O=[N+]([O-])c1ccc2c(c1)/C(=N\O)c1ccccc1-2 | – | – | – | – | ? | ?
CC(C)C(=O)Nc1ccc2c(C(C(=O)O)N3CCN(c4ncccc4C#N)CC3)c[nH]c2c1 (stereo not drawn) | · | – | · | · | · | ·

Source: PubChem BioAssay (National Center for Advancing Translational Sciences (NCATS))
